# Results reported in the supplement of paper PMC10338343.
# ± gives the standard deviation.
# What was measured:
# [1] = tested on: MILI (PIWIL2) piRISC loaded with L1MC piRNA (26 nt); assay: pre-steady-state target cleavage rate (min^-1); guide: L1MC piRNA 5'p-UAACUAAAUACUAUGCAAGCUGUAGG; higher = faster piRNA-guided slicing of the target
# How it was run: (§1)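 Cleave-'n-Seq reactions paired 0.1 nM transcribed, DNA-blocked target RNA library with 1 nM active affinity-purified piRISC holding one synthetic guide, plus or minus 500 nM GTSF1 partner protein, in HEPES–potassium acetate buffer at 33 °C for 0–8 or 0–960 min. After sequencing of uncleaved targets and normalisation to depth and weakly complementary targets, the pre-steady-state cleavage rate was taken from a burst-and-steady-state fit. Three trials were pooled, and k3 was capped at 0.0001 min^-1.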
# [2] = tested on: EfPiwi piRISC loaded with L1MC piRNA (26 nt); assay: pre-steady-state target cleavage rate (min^-1); auxiliary factor: 500 nM Ephydatia muelleri Gtsf1; guide: L1MC piRNA 5'p-UAACUAAAUACUAUGCAAGCUGUAGG; MIWI and MILI are mouse PIWI proteins and EfPiwi is from a freshwater sponge; tags in brackets are library labels; higher = faster piRNA-guided slicing of the target
# How it was run: as §1
# [3] = auxiliary factor: 500 nM mouse GTSF1
# [4] = auxiliary factor: none (no GTSF1)
Sequence,"pre-steady-state target cleavage rate [1, 3]","pre-steady-state target cleavage rate [1, 4]",pre-steady-state target cleavage rate [2]
UCCUGGAUGUGGAUGCAUAGUAUUUAGUUA,0.092 ± 0.012,0.00877 ± 0.0027,0.00943 ± 0.0037
UCCUGCAUCAGCUUGCAUAGUAUUUAGUUA,0.322 ± 0.021,0.00843 ± 0.0023,0.0591 ± 0.011
UCCUGGAACAGUUGCAUAGUAUUUAGUUA,0.2 ± 0.014,0.00668 ± 0.0022,0.0543 ± 0.013
UCCUGGUACAGCUAGCAUAGUAUUUAGUUA,0.259 ± 0.017,0.00964 ± 0.0026,0.0085 ± 0.0027
UCCUGCUAGAGCUUGCUUAGUAUUUAGUUA,0.162 ± 0.01,0.00643 ± 0.002,0.00554 ± 0.002
UCCUCCUACAGCUUGCUUACUAUUUAGUUA,0.089 ± 0.011,0.00298 ± 0.0026,0.0407 ± 0.015
UCCUGGAUGUCCUUACAUAGUAUUUAGUUA,0.0839 ± 0.012,0.00844 ± 0.002,0.00492 ± 0.0036
UCCUGGAACAGCUUGGUUAGUAUUUAGUUA,0.213 ± 0.02,0.0126 ± 0.0037,0.0135 ± 0.005
UCCUGCUACAGCUUGCAUAGUAAUUUAGUUA,0.233 ± 0.023,0.00525 ± 0.0024,0.00515 ± 0.0024
UCCUGGAUCUGCUUGCAUAGUAAUUAGUUA,0.2 ± 0.017,0.00416 ± 0.0027,0.0152 ± 0.005
UCCUGGAUGUCGACGCAUAGUAUUUAGUUA,0.0214 ± 0.0042,0.00381 ± 0.0021,0.00545 ± 0.0032
UCCUGGAUCAGCUUGCAUAGUAAUUAGUAA,0.0974 ± 0.021,0.00485 ± 0.0021,0.00487 ± 0.0027
UCCUGGUACAGCUUGCAAAGUUUUUAGUUA,0.0248 ± 0.0088,0.00339 ± 0.0029,0.00245 ± 0.0024
UCCUGGAACAGCUUCCAUUGUAUUUAGUUA,0.11 ± 0.019,0.00471 ± 0.0022,0.00345 ± 0.0017
UCCUGGAACAGCGUUGCAUAGUAUUUAGUUA,0.203 ± 0.017,0.0103 ± 0.0025,0.0162 ± 0.0046
UCCUGGUAGAGCUUGCAUUGUAUUUAGUUA,0.18 ± 0.015,0.00645 ± 0.0026,0.00786 ± 0.0033
UCCUGGAACAGCUUUCAUAGUAUUUAGUUA,0.197 ± 0.021,0.00688 ± 0.0024,0.00631 ± 0.0025
UCCUCCUACAGCUUGCAUGGUAUUUAGUUA,0.413 ± 0.019,0.00982 ± 0.003,0.0681 ± 0.02
UCCUGGAACAGCUUGUCAUAGUAUUUAGUUA,0.2 ± 0.014,0.00365 ± 0.0033,0.0277 ± 0.0088
UCCUCCUACAGCAUGCAUUGUAUUUAGUUA,0.217 ± 0.015,0.0102 ± 0.0027,0.0134 ± 0.0043
UCCUGGAUCAGGUUGCAUACUAUUUAGUUA,0.0436 ± 0.0082,0.00331 ± 0.0025,0.00262 ± 0.0019
UCCUGGAACAGCUUGCAUAGUAUUUGGUUA,0.221 ± 0.026,0.00881 ± 0.0026,0.00496 ± 0.002
UCCUCCAACAGCUUGCAUAGUUUUUAGUUA,0.0522 ± 0.0087,0.00502 ± 0.0021,0.0119 ± 0.0041
UCCUCCUACAGCUUACAUAGUAUUUAGUUA,0.276 ± 0.016,0.00586 ± 0.0026,0.106 ± 0.028
UCCUGGUACAGCUAGGAUAGUAUUUAGUUA,0.191 ± 0.026,0.00723 ± 0.0022,0.00331 ± 0.0017
UCCUGGAUCAGGUUGGAUAGUAUUUAGUUA,0.164 ± 0.013,0.0112 ± 0.0027,0.00425 ± 0.003

Sequence,"pre-steady-state target cleavage rate [1, 3]","pre-steady-state target cleavage rate [1, 4]",pre-steady-state target cleavage rate [2]
UCCUGGUACAGGUUGGAUAGUAUUUAGUUA,0.303 ± 0.043,0.00912 ± 0.0032,0.00482 ± 0.0022
UCCUCCUACAGCUGCAUAGUAUUUAGUUA,0.275 ± 0.018,0.00792 ± 0.0023,0.0884 ± 0.026
UCCUGGAUGUGACUUGCAUAGUAUUUAGUUA,0.114 ± 0.019,0.00737 ± 0.0028,0.00497 ± 0.0028
UCCUCCUACUGCUUGCAUAGUAUAUAGUUA,0.179 ± 0.021,0.00372 ± 0.0022,0.0123 ± 0.0054
UCCUGGAUCAGCUUCGCAUAGUAUUUAGUUA,0.309 ± 0.02,0.00591 ± 0.0024,0.0389 ± 0.009
UCCUCCUACAGCAAGCAUAGUAUUUAGUUA,0.281 ± 0.014,0.00806 ± 0.0019,0.0493 ± 0.018
UCCUGGUACAGCUUAGCAUAGUAUUUAGUUA,0.296 ± 0.018,0.0164 ± 0.0045,0.0188 ± 0.0058
UCCUGGUACAGCUUGCAUAGUAUUUAGUUA [g2:g24:cont:t1A],0.277 ± 0.018,0.0215 ± 0.0056,0.0865 ± 0.024
UCCUGGAUGUCCUCUGCAUAGUAUUUAGUUA,0.0405 ± 0.0082,0.00562 ± 0.0033,0.00412 ± 0.003
UCCUGGAUCACCUUGCAUAGUAUUAAGUUA,0.201 ± 0.034,0.00424 ± 0.0023,0.00509 ± 0.0039
UCCUGGUACAGCUAGCAUAGUAUUUUGUUA,0.085 ± 0.028,0.00427 ± 0.0033,0.00396 ± 0.0023
UCCUGGAACAGCUUCGCAUAGUAUUUAGUUA,0.237 ± 0.016,0.00647 ± 0.0022,0.0367 ± 0.008
UCCUCCUACAGCUAUGCAUAGUAUUUAGUUA,0.267 ± 0.02,0.00637 ± 0.0022,0.0164 ± 0.0055
UCCUCCUACAGCUUGCAUAGUUAUUUAGUUA,0.0152 ± 0.0067,0.00383 ± 0.0024,0.00556 ± 0.0031
UCCUGGAAGAGCUUGCAAAGUAUUUAGUUA,0.075 ± 0.012,0.00782 ± 0.0029,0.018 ± 0.005
UCCUGGAUCAGCAUGCAUACUAUUUAGUUA,0.0724 ± 0.0079,0.00491 ± 0.0019,0.00409 ± 0.0018
UCCUCCUACACGAUGCAUAGUAUUUAGUAA,0.194 ± 0.026,0.00362 ± 0.0022,0.00453 ± 0.0027
UCCUGGAUGUGCUUGCAUAGUAUUUGGUUA,0.131 ± 0.013,0.01 ± 0.0034,0.00579 ± 0.003
UCCUGGAUGUCGUAUGCAUAGUAUUUAGUUA,0.0833 ± 0.012,0.00487 ± 0.0028,0.00476 ± 0.0027
UCCUGGAUGAGCUUGCAUAGUAUUAAGUUA,0.194 ± 0.029,0.00479 ± 0.0019,0.00469 ± 0.0021
UCCUCCUACAGCUUGCAUCGUAUUUAGUUA,0.129 ± 0.013,0.00682 ± 0.0021,0.0492 ± 0.014
UCCUCCUACAGCUUGGAUAGUAUUUAGUAA,0.208 ± 0.02,0.00459 ± 0.0023,0.00895 ± 0.0035
UCCUCCUACAGGUUGCAUAGUAUUUAGUUA,0.264 ± 0.013,0.00924 ± 0.0019,0.0556 ± 0.013
UCCUGGAUCAGCUUGCAUAGUAUUUAGGUUA,0.271 ± 0.027,0.00531 ± 0.0025,0.00516 ± 0.0024
UCCUGCUACGAGCUUGCAUAGUAUUUAGUUA,0.217 ± 0.026,0.00594 ± 0.0032,0.00866 ± 0.0022
